Assay results from PubChem BioAssay (NCI).
About 83,000 compounds went through this panel and 20% of them were active in at least one assay; those are over-represented in the sample as a whole.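 Interpretation: 100, growth as untreated; towards 0, rising growth inhibition; 0, no net growth; 0 to -100, cell death. Compounds scoring below 10 were considered active.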 A number with no mark means an inactive call. The source made the active and inactive calls.

Assays:
Test in all cases: NCI-60 one-dose screen, 48 h (100 = growth as untreated, 0 = no growth, -100 = all killed)
[1] = system: HCT-15 colon; conditions: 10 µM unless noted
[2] = system: HT29 colon; conditions: 10 µM unless noted
[3] = system: SNB-75 CNS; conditions: 10 µM unless noted
[4] = system: SNB-19 CNS; conditions: 10 µM unless noted
[5] = system: U251 CNS; conditions: 10 µM unless noted
[6] = system: PC-3 prostate; conditions: 10 µM unless noted
[7] = system: SK-MEL-5 melanoma; conditions: 10 µM unless noted
[8] = system: UACC-62 melanoma; conditions: 10 µM unless noted
[9] = system: SK-MEL-28 melanoma; conditions: 10 µM unless noted
[10] = system: SK-MEL-2 melanoma; conditions: 10 µM unless noted
[11] = system: EKVX NSCLC; conditions: 10 µM unless noted
[12] = system: SN12C renal; conditions: 10 µM unless noted
[13] = system: UO-31 renal; conditions: 10 µM unless noted
[14] = system: TK-10 renal; conditions: 10 µM unless noted
[15] = system: ACHN renal; conditions: 10 µM unless noted
[16] = system: CAKI-1 renal; conditions: 10 µM
[17] = system: A498 renal; conditions: 10 µM unless noted
[18] = system: CCRF-CEM leukemia; conditions: 10 µM unless noted
[19] = system: MOLT-4 leukemia; conditions: 10 µM unless noted
[20] = system: LOX IMVI melanoma; conditions: 10 µM unless noted

Row | Structure (SMILES) | growth [1] | growth [2] | growth [3] | growth [4] | growth [5] | growth [6] | growth [7] | growth [8] | growth [9] | growth [10] | growth [11] | growth [12] | growth [13] | growth [14] | growth [15] | growth [16] | growth [17] | growth [18] | growth [19] | growth [20]
1 | COc1ccc(-c2nnc(/N=C3/C(=O)Nc4ccc(Br)cc43)o2)cc1 | 91.3% | 113% | 90% | 97.8% | 107% | 104% | 98.8% | 95.7% | 102% | 101% | 91.7% | 107% | 81.3% | 143% | 93.7% | 88.8% | 91.9% | 96% | 96.1% | –
2 | C#C[C@]1(O)CC[C@H]2[C@@H]3CC=C4c5sc(Nc6ccc(OC)nc6)nc5CC[C@]4(C)[C@H]3CC[C@@]21C | -66.4% (active) | -4.57% (active) | -8.98% (active) | 50.5% | 17.8% | 29.9% | 52.1% | 70.5% | 68.8% | 68% | 48.7% | 70.5% | 32.6% | 124% | 33.4% | 23.8% | 25.9% | 8.55% (active) | 3.4% (active) | –
3 | N#Cc1c(NC(=O)c2ccccc2C(F)(F)F)sc2c1CCC(=O)C2 | -32.3% (active) | 8.88% (active) | 20.1% | 15.5% | 16.3% | 13% | – | -26.9% (active) | -14.9% (active) | 12.2% | 12.4% | 14.5% | -25.2% (active) | 35.1% | -32.8% (active) | -11.1% (active) | 81.8% | 13% | 11.2% | 6.27% (active)
4 | CCN(CC)CCN1C(=O)c2c(c3c4cc(Br)ccc4[nH]c3c3ccc4ccccc4c23)C1=O | -88.6% (active) | -69.9% (active) | 77% | -92.7% (active) | -86.3% (active) | -80.9% (active) | -83.6% (active) | 31.7% | -70.1% (active) | 116% | -88.1% (active) | -71.4% (active) | -86.1% (active) | -73% (active) | -100% (active) | 12.8% | 57.6% | 1.96% (active) | -30.7% (active) | –
5 | C#C[C@]1(O)CC[C@H]2[C@@H]3CC=C4c5sc(Nc6nc(C)cc(OC)n6)nc5CC[C@]4(C)[C@H]3CC[C@@]21C | 35.3% | 60.8% | -10.8% (active) | 55% | 34.2% | 27.5% | 17.9% | 0.98% (active) | 21.1% | 58.2% | 41.8% | 73% | -1.87% (active) | 121% | 49.2% | 19.2% | 18.7% | 12.7% | 7.93% (active) | –
6 | COc1ccc([C@H]2[C@H](O)C(=O)N2c2cc(OC)c(OC)c(OC)c2)cc1Cl | 9.77% (active) | 1.45% (active) | 58.6% | 29.2% | 1.42% (active) | 12.6% | – | 31% | 63.6% | – | 50.1% | 22.2% | 32.8% | 85.4% | 26.6% | 30.6% | -17% (active) | 16.4% | – | 14.4%
7 | COc1ccc2c(c1)c(-c1nn3c(=O)cc(-c4ccccc4)nc3s1)cn2C | 34.7% | 10.5% | 14.9% | 39.1% | 26.8% | 32.4% | – | 24.2% | 51.5% | – | 85.3% | 45.2% | 38.1% | 64.1% | 44.3% | 46.6% | 4.32% (active) | 34.7% | – | 37.9%
8 | C#C[C@]1(O)CC[C@H]2[C@@H]3CC=C4c5sc(Nc6cccc(C)n6)nc5CC[C@]4(C)[C@H]3CC[C@@]21C | 15.6% | 37.7% | -23.9% (active) | 18.5% | 6.3% (active) | -1.41% (active) | 3.52% (active) | -20.9% (active) | -55% (active) | -9.35% (active) | 8.96% (active) | 56.4% | -15.4% (active) | 77.2% | 33.1% | 2.65% (active) | -29.2% (active) | 2.04% (active) | -25.2% (active) | –
9 | Cc1nn(-c2ccccc2)cc1/C=N/Nc1nc(Nc2ccccc2)nc(Nc2ccc(S(N)(=O)=O)cc2)n1 | 7.54% (active) | 5.91% (active) | 44.8% | 7.01% (active) | -22.3% (active) | 1.45% (active) | – | -27.8% (active) | -13.9% (active) | 54.8% | 18.8% | 0.245% (active) | -4.7% (active) | 44.5% | 0.841% (active) | -27.8% (active) | -30.3% (active) | 8.85% (active) | 6.35% (active) | -25.7% (active)
10 | C#C[C@]1(O)CC[C@H]2[C@@H]3CC=C4c5sc(Nc6cc(Cl)ccn6)nc5CC[C@]4(C)[C@H]3CC[C@@]21C | 3.75% (active) | 21.4% | -33.2% (active) | -1.08% (active) | 15.1% | 7.93% (active) | -58.9% (active) | -17% (active) | -47.3% (active) | -4.31% (active) | -1.83% (active) | 53.6% | -51.3% (active) | 35.4% | 32.5% | -19.9% (active) | -42.4% (active) | 9.26% (active) | 4.35% (active) | –
11 | O=C(NCCNc1cc(-c2cn(-c3ccccc3)nc2-c2cccc(O)c2)ccn1)Nc1ccc(Cl)c(C(F)(F)F)c1 | 2.46% (active) | 34.8% | 42.8% | 46.8% | 42.8% | 42.2% | – | 77% | 42.1% | 104% | 56.7% | 65.6% | 42.1% | 98.1% | 44.2% | 46% | 72.5% | 54.1% | 47.1% | 0.724% (active)
12 | CCNC(=O)Oc1ccc(/C(=C(/C)c2ccccc2)c2ccc(OCCN3CCCC3)cc2)cc1 | 46.5% | 9.61% (active) | 79.4% | 79% | 58.6% | 64.2% | – | 83.4% | 56.2% | 93.3% | 77.3% | 78.2% | 61% | 102% | 86% | 79.9% | – | 64% | 51.7% | 18.4%
13 | O=C1c2c(c3c4cc(Br)ccc4[nH]c3c3ccc4ccccc4c23)C(=O)N1CCN1CCNCC1 | -87.3% (active) | 8.96% (active) | 85% | 77.3% | -47.3% (active) | 67.2% | 91.4% | 78.8% | 95.9% | – | 85.9% | 84.8% | 58.7% | 148% | 69.6% | 66.1% | – | 3.91% (active) | 4.47% (active) | –
14 | O=C1c2c(c3c4cccnc4[nH]c3c3ccc4ccccc4c23)C(=O)N1CCN1CCOCC1 | 47.5% | 53.3% | 68% | 55.6% | 51.6% | 62.1% | 43.9% | 57.7% | 92.9% | 98.4% | 86.7% | 68.4% | 54.5% | 112% | 41.3% | 46.2% | 69% | 23.9% | 7.9% (active) | –
15 | CCNC(=O)Oc1ccc(/C(=C(/C)c2ccc(Cl)cc2)c2ccc(OCCN(C)C)cc2)cc1 | 47% | 15.2% | 75.4% | 81.1% | 58.8% | 62.8% | – | 86.4% | 93.4% | 98% | 72.1% | 77.8% | 61.7% | 92% | 91.4% | 73.4% | – | 66.7% | 50.4% | 41.5%
16 | O=C1c2c(c3c4cccnc4[nH]c3c3ccc4ccccc4c23)C(=O)N1CCN1CCNCC1 | 3.44% (active) | 57.9% | 84% | 76.3% | 56.2% | 66.8% | 91.7% | 79.6% | 108% | 113% | 92.4% | 76.7% | 58% | 136% | 37% | 52.2% | 70.2% | 27.2% | 8.49% (active) | –
